This note sets out measurements from PubChem BioAssay (NCATS).

Assay [1] deals with Furin (Homo sapiens) (UniProt P09958). Nature of the assay: Furin counterscreen qHTS for Zika virus inhibitors (AID 1347149). Also: potency is read from the fitted curve at half-maximal effect; nearly all actives have a fitted effect of over 70% in size. Put shortly:
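Counterscreen measures cleavage of 2 microM BOC-RVRR-AMC, below its ~15 microM Km, by 5 nM full-length human furin at pH 7.0 after a 15-min compound preincubation. Inhibition derives from the 15-min fluorescence increase at 37C.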

A short description of assay [2]: Confirmatory screen GU Rhodamine qHTS for Zika virus inhibitors qHTS (AID 1347157). Also: nearly all actives have a fitted effect of over 70% in size. The procedure, abridged:
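Percent inhibition derives from the 15-min fluorescence change (ex 480, em 540 nm), normalized to no-enzyme and no-inhibitor wells. Reactions contained 25 nM NS2B-NS3 complex and 1.5 microM substrate in 10 mM Tris-HCl pH 8.0.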
Background: In qHTS, concentration-response curves come from the screen itself.

A short description of assay [3]: Confirmatory screen NINDS Rhodamine qHTS for Zika virus inhibitors (AID 1347161).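 Also: purified Zika NS2B-NS3 protease with linked NS2B cofactor domain and Rhodamine110 peptide substrate; series mostly up to about 110 µM; nearly all actives have a fitted effect of over 60% in size.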 Put shortly: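 Percent inhibition, normalized to uninhibited and enzyme-free controls, is fitted to a 4-parameter Hill equation. Fluorescence change comes from a 15-min cleavage of 1.5 microM bis-peptide Rhodamine110 substrate by 25 nM linked NS2B-NS3 at room temperature.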
Assay [4] can be described thus: Tertiary RLuc qRT-PCR qHTS assay for Zika virus inhibitors (AID 1347169). Also: top concentration of the series differs between compounds; nearly all actives have a fitted effect of over 55% in size. The procedure, abridged:
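Vero cells (1,000/well) infected with recombinant ZIKV-RLuc (Cambodian) at MOI 1-2 after compound addition, 48-72 hrs at 37 degrees C. Live-cell Renilla luciferase substrate added; luminescence read after 1-1.5 hrs.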
A general note: Quantitative PCR measures a nucleic acid by following its amplification.

Structures are written as SMILES. Inconclusive results are not listed. Unmarked numbers belong to inactive results. The source made the active and inactive calls. Calls follow the shape of the dose curve; as a rule, active = well fitted curve in the direction sought with a large enough effect; inconclusive = small, poorly fitted or top-dose-only effect, or another doubt; inactive = no such curve, though single readings can be large; an effect the other way counts as inactive or inconclusive.

Furin (Homo sapiens), sequence (P09958 whole entry, looked up): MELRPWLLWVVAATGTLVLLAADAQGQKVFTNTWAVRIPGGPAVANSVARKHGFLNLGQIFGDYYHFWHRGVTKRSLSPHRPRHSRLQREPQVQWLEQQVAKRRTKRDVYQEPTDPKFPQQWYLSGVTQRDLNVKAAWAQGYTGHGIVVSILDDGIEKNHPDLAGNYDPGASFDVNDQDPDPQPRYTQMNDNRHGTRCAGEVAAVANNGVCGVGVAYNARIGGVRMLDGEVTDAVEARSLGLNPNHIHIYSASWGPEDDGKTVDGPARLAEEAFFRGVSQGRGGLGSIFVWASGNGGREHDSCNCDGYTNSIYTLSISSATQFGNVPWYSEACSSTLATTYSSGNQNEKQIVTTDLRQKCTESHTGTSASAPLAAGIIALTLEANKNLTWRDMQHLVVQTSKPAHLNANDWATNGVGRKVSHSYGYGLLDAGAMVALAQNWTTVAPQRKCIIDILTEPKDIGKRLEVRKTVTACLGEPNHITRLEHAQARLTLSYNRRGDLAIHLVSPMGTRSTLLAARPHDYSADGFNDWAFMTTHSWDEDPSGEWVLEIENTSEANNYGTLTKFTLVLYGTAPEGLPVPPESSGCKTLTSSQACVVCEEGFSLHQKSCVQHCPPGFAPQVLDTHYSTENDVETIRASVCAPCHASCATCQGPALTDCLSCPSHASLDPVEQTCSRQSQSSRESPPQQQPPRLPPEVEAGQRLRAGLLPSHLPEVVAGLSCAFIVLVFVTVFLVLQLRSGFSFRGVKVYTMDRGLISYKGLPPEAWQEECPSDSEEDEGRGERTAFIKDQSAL

Turning to `O=C(Nc1ccc(C(=O)OCc2cc(=O)n3c4c(sc3n2)CCCC4)cc1)c1ccccc1`, in assay [1], the Potency was 41.8 µM (active). For the same compound, the Potency result in assay [2], in assay [3] and in assay [4] was “inactive” each time.
